Assay outcomes from PubChem.
Pf apPOL block = Pf-apPOL DNA polymerase inhibition; 210,000 compounds, 0.25% hits; inhibition, % at 10 µM; Recombinant Pf-apPOL, molecular beacon fluorescence, 1.5 h
mHTT-CaM PPI inh = inhibitors of human mutant huntingtin-calmodulin interaction; P42858; AlphaScreen His-mHTT/GST-CaM binding, luminescence; inhibition, % at 15 µM; 190,000 compounds, 3.6% hits; AID 1671202
Hits are given with their value; - = inactive; . = not tested or not shown; + = active, no number. Only a selection was taken, and hits are over-represented in it overall. No stated cut-off is given here; in the data, active means inhibition above about 50%; inactive means the rest.

SMILES	Pf apPOL block	mHTT-CaM PPI inh
Cc1nc(Oc2ccc3c(c2)OCO3)c2c3c(sc2n1)CCCC3	-	-
Cc1c(C(=O)Nc2ccc(F)cc2)oc2ccc(S(=O)(=O)N3CCOCC3)cc12	-	-
N#Cc1cccc(CN2CCCC(c3nncn3-c3ccccc3)C2)c1 (stereo unspecified)	-	-
O=C(Cc1ccc(F)cc1)N1CCc2[nH]cnc2C1c1ccncc1 (stereo unspecified)	-	-
CC1=C(C(=O)Nc2ccc(F)cc2F)C(c2ccc(F)cc2)C2=C(CCCC2=O)N1 (stereo unspecified)	-	-
O=C1N=C(N2CCCCC2)S/C1=C\c1cccs1	-	-
Cc1ccc2sc(N(CCCn3ccnc3)C(=O)c3ccc4c(c3)OCCO4)nc2c1C	-	58
O=C(c1nc2ccccc2s1)N1CCN(Cc2nc(-c3ccc(F)cc3)cs2)CC1	-	-
Cc1cc(Cl)ccc1NC(=O)CSc1cccc2cccnc12	-	-
O=C1NC(=O)C(=Cc2cn(CCOc3ccccc3)c3ccccc23)C(=O)N1	-	-
COc1ccc(-c2c(-c3ccc(O)cc3O)n[nH]c2C)cc1	-	-
COc1cccc(CNc2ccccc2)c1	-	-
CCn1nc(-c2cccs2)cc1C(=O)Nc1ccccc1	-	.
O=C(O)c1cccc([N+](=O)[O-])c1C(=O)Nc1cccc(Cl)c1Cl	-	-
O=C(c1ccc2c(c1)C1C=CCC1C(c1ccc([N+](=O)[O-])cc1)N2)N1CCOCC1 (stereo unspecified)	-	70
COc1ccc(Oc2cncnc2-c2ccc(OCc3ccccc3)cc2O)cc1	-	-
COc1cccc(C(=O)NCCN2CCN(c3nccc(C(F)(F)F)n3)CC2)c1	-	.
O=C(NCc1ccccc1)C1CCN(c2nccn3nc(-c4cccs4)cc23)CC1	-	-
COc1cc(OC)cc(N2C(=O)c3ccccc3CC2(C)C(=O)NCc2ccccc2)c1 (stereo unspecified)	-	-
Cc1cccc(-c2nc(CN3CCN(C(=O)C4CCCC4)CC3)no2)c1	-	-
Cc1cccc(OCC(=O)N2CCC3(CC2)NC(=O)N(Cc2ccc(F)cc2)C3=O)c1	-	-
Cc1cccc(OCC(=O)Nc2cccc(C)c2C)c1	-	-
Oc1c(C(Nc2cccc(C(F)(F)F)c2)c2cccnc2)ccc2cccnc12 (stereo unspecified)	-	99.0
Cc1cc(C2CCCN2C(=O)c2cc(-c3ccccc3Cl)on2)on1 (stereo unspecified)	-	-
COc1ccc(-c2ccc(CN3C(C(C)C)C(=O)N(Cc4cn(CCC5OCCCO5)nn4)CCS3(=O)=O)cc2)cc1OC (stereo unspecified)	-	-
SMILES	Pf apPOL block	mHTT-CaM PPI inh
COc1ccccc1N1CCN(CC(O)COC2CC3CCC2(C)C3(C)C)CC1 (stereo unspecified)	-	-
COCCNC(=O)c1ccc2nc(-c3ccco3)c(-c3ccco3)nc2c1	-	58.8
CC1CCCC(NS(=O)(=O)c2cc(C(=O)Nc3cccc(Cl)c3)ccc2F)C1C (stereo unspecified)	-	-
Cc1scc2nc(C(=O)NCc3cccc(F)c3)nc(N3CCCC3)c12	-	64.8
Cc1ccc(NC(=O)CCS(=O)(=O)c2ccc(Br)cc2)nc1	-	-
CC1=NN(c2nc(-c3ccccc3O)cs2)C(=O)C1	-	97.5
Cc1ccc2c(c1)NC1(CCN(C(=O)c3ccc(Cl)cc3)CC1)c1cccn1-2	-	53
Cc1[nH]nc(SCC(=O)Nc2cc(Br)ccc2O)c1[N+](=O)[O-]	-	52.0
COc1ccc(C(=O)N2CCC(n3nc(-c4ccsc4)ccc3=O)CC2)cc1	-	98
Cc1cc(S(=O)(=O)N2CCN(S(=O)(=O)c3ccc(Cl)c(C)c3)CC2)ccc1Cl	-	-
O=C1/C(=C/c2cccnc2)CN(Cc2ccccc2)C/C1=C\c1cccnc1	-	-
O=C(Nc1ccccc1Cl)c1ccccc1	-	-
Cc1noc(C)c1C1CCCN1C(=O)c1cc(C(F)(F)F)nn1C (stereo unspecified)	-	-
O=[N+]([O-])c1ccc(-c2nc(NCc3ccco3)c3ccccc3n2)cc1	-	-
O=C(CC(c1ccccc1)c1ccccc1)N1CCN(c2cccc(Cl)c2)CC1	-	84
COc1cc(OC)c(NC(=O)CN2C(=O)NC3(CCC(C)CC3)C2=O)cc1Cl (stereo unspecified)	-	-
COc1cc(C(=O)N2CCC(n3c(-c4ccoc4)nc4cccnc43)C2)ccc1C (stereo unspecified)	-	-
CC(C)(C)c1nc(CN2CCCCC2)cc(CN2CCCCC2)c1O	-	-
COc1ccccc1C=CC=C1Oc2cc(OCC(C)=O)ccc2C1=O	-	-
COc1ccc(/C=C2\SC(=O)N(CN3CCOCC3)C2=O)c(OC)c1	-	-
CC(=O)NC(c1ccccc1)c1cc([N+](=O)[O-])c2cccnc2c1O (stereo unspecified)	-	100.3
COc1ccc2oc(C)c(C(=O)O)c2c1	-	-
O=c1[nH]c2ccc(N=Cc3cc(O)ccc3Br)cc2[nH]1	-	-
Cn1ccc2c(-c3ccc4[nH]ccc4c3)cc3c(c21)C1CCC3O1 (stereo unspecified)	-	55.9
COc1ccc(NC(=O)c2sc3nc4c(c(-c5ccc(C)o5)c3c2N)CCCC4)cc1	-	69
SMILES	Pf apPOL block	mHTT-CaM PPI inh
Cc1ccnc(N2CCCC(C(=O)N3CCN(c4cccc(C(F)(F)F)c4)CC3)C2)n1 (stereo unspecified)	-	78
O=C1N=C(N2CCOCC2)S/C1=C/C1=Cc2ccccc2OC1	-	52.0
CCC(C)NC(=O)c1cncc(-c2cccc(Cl)c2Cl)c1 (stereo unspecified)	-	-
CCN1CCN(c2ncc3c(n2)CCN(Cc2ccc(Cl)c(F)c2)C3)CC1	-	63
N#Cc1ccc(C(=O)N2CCC(Nc3ncnc4c3CCC4)C2)cc1 (stereo unspecified)	-	-
COc1ccc(C2CC(c3ccco3)=Nc3ccccc3S2)cc1OC (stereo unspecified)	-	-
CC(C)(C)CC(C)(C)N=C1Nc2ccc(Cl)cc2N[C@]12C[C@H]1CCCC(=O)N3CC[C@@H](C2)[C@@H]13	-	73
CCn1ccc2sc(C)c(C(=O)N3CCC(N4CCCCC4)CC3)c2c1=O	-	-
Cc1ncc(CO)c2cc(-c3nc4ccccc4[nH]3)c(=O)oc12	-	-
C[C@@H](c1ccccc1)N1C[C@H](COCc2ccccc2)Oc2cc(N3CC[C@@H](O)C3)ccc2S1(=O)=O	-	52
COc1ccc(Cl)cc1NC(=O)c1c(NCc2cccnc2)sc2c1CCC2	-	93
COc1ccc(-c2c3c(=O)n(C)c(=O)n(C)c3cn2-c2cc(C)c(C)cc2N)cc1	68	-
CCCCC1CCC(C(=O)Nc2c3c(nn2-c2ccc(OC)cc2)CS(=O)(=O)C3)CC1 (stereo unspecified)	-	58
COc1ccc(NC(=O)N2CCCC2c2ccc(C)cc2)c(OC)c1 (stereo unspecified)	-	-
N#CC1=C(N)SC(N)=C(C#N)C1c1ccc(Cl)c(Cl)c1	-	98
COc1ccc(S(=O)(=O)N2CCN(c3cccc(Cl)c3)CC2)cc1	-	-
CCCCOc1ccc(C(=O)Nc2c3c(nn2-c2cccc(C)c2C)CS(=O)C3)cc1 (stereo unspecified)	-	-
Cc1ccc(S(=O)(=O)Oc2c(Cl)cc(Cl)cc2C=Nc2cc(C)c(C)cc2C)cc1	-	.
O=C(Cc1csc(NC(=O)C2CCCC2)n1)Nc1nc(-c2cccnc2)cs1	-	-
Cc1ccccc1OCC(=O)N1CCCC2(C1)Nc1ccccc1NC2=NC(C)(C)C (stereo unspecified)	-	75
Cc1ccc(C2=NC3(CCN(Cc4cccc(Cl)c4)CC3)NC2=O)cc1	-	-
Cc1ccc2[nH]cc(CCNC(=O)CC3CCN(C(=O)C4CCCCC4)CC3)c2c1	-	86
CCOCC(=O)N1CCCC(c2ccnc(Nc3cccc(F)c3)n2)C1 (stereo unspecified)	-	62
COc1cccc(CC(=O)N2CCCC(c3nc(-c4ccc(NC(C)=O)cc4)no3)C2)c1 (stereo unspecified)	-	-
Cc1ccc(O)c(NC(=O)CSc2n[nH]c(C)c2[N+](=O)[O-])c1	-	-
